Assays:
Assay in all cases: PBM binding z-score (relative to random genomic background probes); higher = stronger binding; sequences stand for … in GC…GCGATTGACAGCGTAGAATGAAGG
[1] = test system: RARb homodimer (NR concentration 270 nM)
Summary of the method: (§1)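 Random background probes are the reference for binding z-scores. These scores derive from regression-normalized fluorescence on custom Agilent 4×180K protein-binding microarrays incubated 1 h with ligand-free nuclear receptor dimers. Binding was detected with antibodies against each partner (one per run).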

[2] = test system: RARg:RXRa (NR concentration 270 nM, RXRa partner concentration 90 nM)
Summary of the method: as §1

[3] = test system: RARg homodimer (NR concentration 270 nM)
Summary of the method: as §1

[4] = test system: RXRa DBDmut IVT, anti-RXR (DBD mutation: RXRa K156A/R161A, NR concentration 90 nM)
Summary of the method: as §1

[5] = test system: RXRa homodimer (NR concentration 180 nM)
Summary of the method: as §1

[6] = test system: THRa:RXRa (NR concentration 90 nM, RXRa partner concentration 90 nM)
Summary of the method: as §1

[7] = test system: THRa homodimer (NR concentration 90 nM)
Summary of the method: as §1

[8] = test system: VDR homodimer (NR concentration 270 nM)
Summary of the method: as §1

[9] = test system: VDR:RXRa (NR concentration 270 nM, RXRa partner concentration 90 nM)
Summary of the method: as §1

Sequence | PBM binding z-score [1] | PBM binding z-score [2] | PBM binding z-score [3] | PBM binding z-score [4] | PBM binding z-score [5] | PBM binding z-score [6] | PBM binding z-score [7] | PBM binding z-score [8] | PBM binding z-score [9]
AATACAGGGTCACTAGGCCAGAGTGGGTACGAAT | 3.17 | 5.09 | 4.79 | 2.59 | 5.4 | 3.29 | 1.4 | 3.06 | –
TCGAGTAGGTTACGGGGCCATTCAGGGATGAAGA | 1.21 | 0.957 | 0.954 | 0.0548 | 1.06 | 2.47 | 0.44 | 0.657 | –
CGTTCAAGGTCATAGGAGGTCAGTGAAGACAGAT | 5.77 | 7.11 | 7.22 | 4.47 | 6.46 | 5.23 | 3.63 | 5.25 | –
CGAACTAGGTCACCTGGACAGTGAAGAGGTTGGA | 3.36 | 4.43 | 5.32 | 1.49 | 3.36 | 3.1 | 1.2 | 0.466 | –
CCGAGTAGGTTACGACGGGGCATTCAGTGCGAAT | 0.791 | 0.882 | 0.746 | -0.202 | 0.769 | 2 | -0.61 | 0.32 | –
ATATGTAGGTTAGCTGGCGTCATTCAGACTAGGC | -0.15 | 0.427 | 0.556 | -0.166 | 0.485 | -0.223 | -0.829 | -0.39 | –
CCGAGTAGGTTACGAGGGAGCATTCAGTGCGAAT | 0.337 | 0.625 | 0.53 | 0.00513 | 0.6 | 0.829 | -0.661 | -0.171 | –
CGAACTAGGTGACCAGGACAGTGAAGAGGTTGGA | 1.03 | 0.633 | 0.705 | -0.229 | 0.65 | 1.36 | 0.885 | -0.155 | 0.673
ATCGAAAGGTCGAAGGTGAGTACACCCACCCGAA | 2.79 | 4.39 | 4.08 | 1.13 | 4.96 | 2.54 | -0.0194 | 2.07 | –
TCCAGTAGGTTACGGGGGCATTCAGGGATGAAGA | 2.45 | 3.99 | 3.38 | 2.49 | 3.03 | 3.96 | 1.63 | 3.69 | –
ATCTCTAGGTTAAAGTTCAGTGAATCCCGAGGAT | 2.94 | 3.52 | 3.27 | 1.18 | 4.46 | 2.3 | 0.775 | 3.12 | –
CTATGAAGGTTAAGGGGGTCATTCAGTTTGAAAG | 4.39 | 5.59 | 4.32 | 2.92 | 6.52 | 3.97 | 2.22 | 6.88 | –
CTATGTAAGTTAAGGGGGTCATTCAGTTTGAAAG | 3.7 | 4.43 | 3.19 | 3.07 | 5.16 | 3.78 | 2.28 | 5.94 | –
AGTCAAATTTCATCTAGGTAACGTAAGATATGCT | -0.24 | -0.128 | 0.382 | 0.077 | 0.184 | 0.722 | 0.526 | 0.0484 | –
CCGAGCAGGTTACGAGGGGGCATTCAGTGCGAAT | 2.17 | 3.02 | 2.4 | 1.56 | 2.21 | 3.81 | 0.885 | 3.5 | –
CGAACTAGGTCACCACGACAGTGAAGAGGTTGGA | 3.15 | 4.59 | 5.39 | 1.66 | 3.31 | 3.02 | 1.16 | 0.592 | –
CCTTACCGGTCAAGGTTATAGCACGGGTGGTACG | 2.84 | 2.53 | 3.33 | -0.447 | 1.46 | 1.74 | 0.941 | 0.853 | –
CGAACTAGATCACCAGGACAGTGAAGAGGTTGGA | 0.0313 | -0.13 | 0.172 | 0.251 | 0.0064 | 0.901 | 0.52 | -0.172 | –
CCGAGTAGGTTACGAGGGTGCATTCAGTGCGAAT | 0.573 | 0.908 | 0.734 | 0.804 | 1.18 | 1.71 | -0.985 | 3.12 | –
ATCTGTAGGTTATCGGGTCATTCAGTTTGCGCAT | 3.19 | 3.59 | 2.78 | 1.68 | 3.48 | 3.36 | 3.04 | 3.95 | 5.17
CAAACTAGGTCAAGGTCAAAGTAGGTTTGTGCCA | 5.18 | 6.25 | 6.86 | 3.11 | 6.11 | 4.6 | 3.96 | 4.8 | –
CGAACTAGGTCACCAGTACAGTGAAGAGGTTGGA | 3.14 | 4.38 | 5.54 | 1.33 | 3.2 | 3.09 | 1.33 | 0.782 | –
CCTACTGGGCCAAGGTCATTGACCAGTCAAAGCA | 3.43 | 3.87 | 3.66 | 0.966 | 4.1 | 3.67 | 2.29 | 2.59 | 3.38
TTACCAAGGTGAACTGAGGTCGTTGATCCAACTC | 2.38 | 2.52 | 1.54 | 1.71 | 2.63 | 4.93 | 3.07 | 3.63 | –
ATATGTAGGTGAGGGTCATTCAGAAAGTAGGGAA | 3.13 | 3.24 | 3.06 | 1.67 | 3.67 | 2.56 | 1.31 | 2.76 | –
ATCGAAAGGTCGTGAGGTGAGTACACAGAAAGGC | 3.12 | 4.77 | 4.06 | 1.6 | 5.77 | 3.39 | 1.68 | 1.92 | –
CGAACTAGCTCAAAGGACAGTGAAAGGCGACGTA | 0.955 | 0.138 | 0.6 | -0.347 | -0.119 | 0.0409 | -0.622 | -0.00865 | –
TAGCCTAGGTGATTGGGCCAGTATAGTACGCATC | -0.159 | -0.276 | -0.119 | -0.669 | -0.198 | -0.224 | -0.512 | -0.67 | –
AGTGAAAGTTCAGGACGAGGTAACGTAAAGCACG | 3.13 | 4.55 | 4.38 | 2.84 | 2.54 | 3.93 | 1.95 | 2.34 | –

Reference: the supplement of paper PMC6555819
